Sm TGR block – S. mansoni TGR enzyme inhibition; purified TGR, DTNB reduction, TNB absorbance 405 nm; Q962Y6; 3% of 360,000 active; Potency, µM (doses to about 114 µM), inactives show top-dose activity change, negative = inhibition, hits mostly inhibitors; note: potency is the fitted concentration of half-maximal effect; % is set by controls: 0 for no effect and ±100 for the full control effect; nearly all actives have a fitted effect of over 60% in size
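Kinetic colorimetric format: TGR-catalysed, NADPH-driven DTNB reduction monitored via TNB absorbance. Enzyme dispensed at 20 nM; compound exposure 15 min at room temperature before reaction start.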
SARS PLP yeast – blocks SARS-CoV papain-like protease in a yeast assay | S. cerevisiae expressing SARS-CoV PLpro, growth rescue | Potency, µM (highest dose often 32.9 µM), for the others: at the top dose activity, positive = growth rescue, most hits filed as activators | 0.19% of 330,000 active; calls by dose curve; note: potency is the fitted concentration of half-maximal effect; 0% is about no effect; nearly all actives have a fitted effect of over 55% in size
RE007 growth inh – less growth of the S. pombe RE007 Vpr strain; S. pombe RE007 Vpr strain, BacTiter-Glo ATP luminescence, 24 h; Potency, µM (highest dose often 92.2 µM), without a hit: at the highest dose activity change, negative = less growth, most hits filed as inhibitors; 0.21% of 360,000 active; active = well fitted falling curve with a large enough effect; inconclusive = small, poorly fitted or top-dose-only effect; inactive = no such curve, though single readings can be large or run the other way; note: potency is the fitted concentration of half-maximal effect; % is set by controls: 0 for no effect and ±100 for the full control effect; nearly all actives have a fitted effect of over 50% in size
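Fission yeast strain RE007, carrying one chromosomally integrated HIV-1 vpr copy, was seeded at OD 0.01 in PMG+AL medium with 23 nL pinned compound. After 24 h at 30 °C and 99% humidity, viability was read by BacTiter-Glo luminescence.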
NS1 function inh – blocks influenza NS1 protein function; Potency, µM (doses to about 46.1 µM), inactives show at the top dose activity, positive = more growth; 0.4% of 270,000 active; calls by dose curve; note: potency is the fitted concentration of half-maximal effect; actives are rising curves; nearly all actives have a fitted effect of over 50% in size
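S. cerevisiae expressing influenza A NS1, grown in glucose, washed, then diluted 1:100 into pH 6.0 -URA galactose medium with 23 nl compound. Growth recovery read as OD600; NS1-free strain serves as control.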
Tb PYK inh – inhibitors of Trypanosoma brucei pyruvate kinase; Q57TT1; TbPYK enzyme, Kinase-Glo Plus ATP luminescence, 45 min; Potency, µM (series often up to 76.8 µM), inactives show at the highest dose activity, negative = inhibition, hits mostly inhibitors; 0.12% of 410,000 active; AID 624173; note: potency is the fitted concentration of half-maximal effect; % is set by controls: 0 for no effect and ±100 for the full control effect; nearly all actives have a fitted effect of over 50% in size
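ADP (130 uM final) triggers the TbPYK reaction after compound addition; incubation is 45 min at room temperature. Kinase-Glo Plus is then added and luminescence imaged. Normalized data are fitted to concentration-effect curves.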
LmPK inh – inhibitors of Leishmania mexicana pyruvate kinase; AID 1721; Potency, µM (titrated, usually from 57.5 µM), for the others: at the highest dose activity change, negative = inhibition, actives largely listed as inhibitors; purified LmPK, Kinase-Glo ATP luminescence, 1 h; 0.37% of 290,000 active; note: potency is the fitted concentration of half-maximal effect; % is set by controls: 0 for no effect and ±100 for the full control effect
Target sequence (Q27686 whole entry, looked up): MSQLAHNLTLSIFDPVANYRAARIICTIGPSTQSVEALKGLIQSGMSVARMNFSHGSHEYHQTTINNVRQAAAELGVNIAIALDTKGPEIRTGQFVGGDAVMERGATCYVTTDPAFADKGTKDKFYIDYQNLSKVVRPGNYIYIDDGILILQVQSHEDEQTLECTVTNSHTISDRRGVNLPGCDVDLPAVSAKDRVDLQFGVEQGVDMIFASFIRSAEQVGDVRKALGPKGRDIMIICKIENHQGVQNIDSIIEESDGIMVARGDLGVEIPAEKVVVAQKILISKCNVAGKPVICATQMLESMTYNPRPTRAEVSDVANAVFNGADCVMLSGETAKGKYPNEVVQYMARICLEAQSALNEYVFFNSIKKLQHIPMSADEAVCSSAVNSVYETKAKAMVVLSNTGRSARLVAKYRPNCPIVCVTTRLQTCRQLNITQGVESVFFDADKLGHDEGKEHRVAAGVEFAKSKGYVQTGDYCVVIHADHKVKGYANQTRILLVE
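Purified LmPK (0.1 nM) with 0.5 mM PEP and 0.1 mM ADP in imidazole buffer pH 7.2 with MgCl2/KCl, 1 h at room temperature. ATP formed was read by luciferase luminescence and normalized to no-enzyme and uninhibited controls.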
NS1 inh valid – influenza NS1 function inhibition validation. shares compounds with NS1 function inh. influenza NS1 function cell assay, 15-point titration. activity change, negative = inhibition, % at 32.9 µM. 1,400 tested, under 10 active. AID 492980; calls by dose curve; note: 0% is about no effect
* hit, by the source's call; [ ] = dose if it differs, or a comment. Hits are enriched below; roughly 3.3% of the tested compounds scored in any of these assays. Unless noted, calls come from the whole dose curve; as a rule, active = well fitted curve in the direction sought with a large enough effect; inconclusive = small, poorly fitted or top-dose-only effect, or another doubt; inactive = no such curve, though single readings can be large; an effect the other way counts as inactive or inconclusive.

Screening O=[N+]([O-])c1c(NCCCO)cc(Sc2nc3ccccc3s2)c2nonc12 returned Sm TGR block -8%, SARS PLP yeast -9%, RE007 growth inh 1%, NS1 function inh 8%, Tb PYK inh -10% and LmPK inh -4%.
Screening CC(N=Cc1c(O)[nH]c(=O)[nH]c1=O)c1ccccc1 (configuration not stated) returned Sm TGR block 12%, SARS PLP yeast -7%, RE007 growth inh 0%, NS1 function inh 10µM*, Tb PYK inh 2%, LmPK inh 0% and NS1 inh valid 0.
`CCOC(=O)c1cc(-c2ccc(OC)cc2)n(CCC(=O)Nc2ccccc2OC)c1C` gave Sm TGR block 0% and Tb PYK inh 4%.
For COc1ccc(-c2nc(SC)n(C)c(=O)c2C#N)cc1OC the results were Sm TGR block 7%, SARS PLP yeast 5%, RE007 growth inh 0%, NS1 function inh -2%, Tb PYK inh -26% and LmPK inh -12%.
`O=C(/C=N/O)NCCCN1CCOCC1` gave Sm TGR block 8%, SARS PLP yeast 19%, NS1 function inh inconclusive, Tb PYK inh 5%, LmPK inh 8% and NS1 inh valid 1.
CCOC(=O)/C(N=Nc1ccc(C(=O)O)cc1[N+](=O)[O-])=C(\C)O was read as Sm TGR block -4%, SARS PLP yeast -3%, RE007 growth inh 3%, Tb PYK inh 1% and LmPK inh -18%.
For Cc1cccc(N2C(=O)NC(=O)C3(Cc4cc(C)ccc4N(C)C3)C2=O)c1 (configuration not stated) the results were Sm TGR block inconclusive, SARS PLP yeast 3%, RE007 growth inh 14%, NS1 function inh 4.5µM*, Tb PYK inh 5%, LmPK inh -1% and NS1 inh valid 13.
Nc1c(C(=O)Nc2ccc(Br)cc2)sc2nc(N3CCOCC3)c3c(c12)CCCC3 was read as RE007 growth inh -15% and Tb PYK inh -23%.
`COc1ccc(C(CC(=O)NCc2ccccc2Cl)N2Cc3ccccc3C2=O)cc1OC` (configuration not stated) gave Sm TGR block -1% and Tb PYK inh -1%.
O=C(C1=C[C@H](c2csc3ccccc23)C[C@H](OCCCCO)O1)N1CCOCC1 was read as Sm TGR block inconclusive, SARS PLP yeast -2%, RE007 growth inh -4%, NS1 function inh -2%, Tb PYK inh -6% and LmPK inh 1%.
COc1ccc(/C=N/NC(=O)c2ccc3ccccc3c2)cc1OS(=O)(=O)c1ccc(NC(C)=O)cc1 was read as Sm TGR block 9%, SARS PLP yeast 4%, RE007 growth inh 4%, NS1 function inh 10µM*, Tb PYK inh -3%, LmPK inh -2% and NS1 inh valid 24.
Screening Cc1nn(C)c(Oc2cccc(Cl)c2)c1C#N returned Sm TGR block 8%, SARS PLP yeast 0%, RE007 growth inh 0%, Tb PYK inh -27% and LmPK inh 9%.
`Cc1nc2sc(C(c3ccccc3)N3CC(C)OC(C)C3)c(O)n2n1` (configuration not stated) gave Sm TGR block 5%, SARS PLP yeast 6%, RE007 growth inh 11%, NS1 function inh 2%, Tb PYK inh -12% and LmPK inh 1%.
For CCOc1ccc(C2C(=O)N(C3CCCCCC3)CC(=O)N2CCc2ccc(Cl)cc2)cc1OC (configuration not stated) the results were Sm TGR block 2% and Tb PYK inh 1%.
For COc1ccc(NC(=O)/C=C/c2ccccc2)cn1 the results were Sm TGR block 4%, SARS PLP yeast -30%, RE007 growth inh -16%, NS1 function inh -26%, Tb PYK inh 22% and LmPK inh -7%.
`Cn1c(=O)[nH]c(=O)c2c1nc(Br)n2CC(O)COc1ccccc1` (configuration not stated) gave Sm TGR block -1%, SARS PLP yeast 18%, RE007 growth inh -3%, NS1 function inh 7.1µM*, Tb PYK inh 2%, LmPK inh -6% and NS1 inh valid -2.
CCOc1ccc(S(=O)(=O)NCc2cccn2Cc2cccc(C)c2)cc1 was read as Sm TGR block -9% and Tb PYK inh 0%.
`Cc1c(N=Cc2cccs2)c(=O)n(-c2ccccc2)n1C` gave Sm TGR block 7%[11.4 µM], SARS PLP yeast 2%, RE007 growth inh 5%, NS1 function inh 14µM*, Tb PYK inh 0%, LmPK inh 7% and NS1 inh valid 0.
Screening Cc1cc(N2CCOCC2)nc2ccc(NC(=O)CCC(=O)N3CCC(C)CC3)cc12 returned Sm TGR block -3%, SARS PLP yeast -1%, RE007 growth inh -8%, NS1 function inh 5.6µM*, Tb PYK inh 2%, LmPK inh 3% and NS1 inh valid inconclusive.
O=C(Nc1ccc(F)c(Cl)c1)N1CCN2CCCCC2C1 (configuration not stated) was read as Sm TGR block 8% and Tb PYK inh 2%.
`CCCCn1nnnc1C(c1ccccc1)N1CCN(c2ccc(F)cc2)CC1` (configuration not stated) gave RE007 growth inh -3% and Tb PYK inh 2%.
Screening CN(Cc1nccn1C)C(=O)c1cc(COc2ccc3ncccc3c2)on1 returned Sm TGR block -17%, SARS PLP yeast -1%, RE007 growth inh -9%, NS1 function inh 2%, Tb PYK inh 2% and LmPK inh 2%.
Screening Cc1ccc(S(=O)(=O)n2nc(C)cc2N)cc1 returned Sm TGR block -3%, SARS PLP yeast 1%, RE007 growth inh 2%, NS1 function inh 22µM*, Tb PYK inh 2%, LmPK inh 5% and NS1 inh valid 3.
Screening CCCc1cc(=O)[nH]c(SCC(=O)CSc2nc(CCC)cc(=O)[nH]2)n1 returned Sm TGR block -29%, SARS PLP yeast 3%, RE007 growth inh 1%, NS1 function inh 8.9µM*, Tb PYK inh -7%, LmPK inh 2% and NS1 inh valid 30.

Compound activity (PubChem BioAssay)
